Consider 10 compounds from PubChem BioAssay (EPA / NIEHS).

Where “and” joins values, the source holds several entries; their conditions need not be identical. Identical values can stand only once. Results filed as inconclusive are left out. Calls of active or inactive are those of the source. How the source made its calls: active means hit-call score of the fitted dose curve at least 0.9, where 1 is the maximum; inconclusive means response in the unintended direction; inactive means score below 0.9.

The subject of this experiment is frog Estrogen Receptor (ER2), gene 100174814. In words: ATG_frER2_XSP2: Attagene TRANS-FACTORIAL Multi-Species (XSP2) HepG2 Assay for frog Estrogen Receptor (ER2) (AID 2283828). The procedure: ATG_XSP2_multi-species_TRANS is a cell-based, multiplexed assay created by modifying the existing Attagene TRANS-FACTORIAL system to include a panel of nuclear receptors from some or all the following species: human (Homo sapiens), mouse (Mus musculus), frog (Xenopus laevis), zebrafish (Danio rerio), chicken (Gallus gallus), and turtle (Chrysemys picta). The ECOTOX-FACTORIAL format uses HepG2, a human liver cell line, with measurements taken at 24 hours after chemical dosing in a 24-well plate. Xsp2 included 3 nM 6-alpha-fluorotestosterone and 1.5 nM norgestrel to stimulate the androgen receptor.ATG_frER2_XSP2 is one of 29 assay components measured or calculated from the ATG_XSP2_multi-species_TRANS assay. It is designed to make measurements of mRNA induction, a form of inducible reporter, as detected with fluorescence intensity signals by Reverse transcription polymerase chain reaction (RT-PCR) and Capillary electrophoresis technology.The assay endpoint ATG_frER2_XSP2 was analyzed in the positive analysis fitting direction relative to DMSO as the negative control and baseline of activity. Using a type of inducible reporter, measures of mRNA for gain-of-signal activity can be used to understand the reporter gene at the transcription factor-level as they relate to the gene ER. Furthermore, this assay endpoint can be referred to as a primary readout, because this assay has produced multiple assay endpoints where this one serves a reporter gene function. To generalize the intended target to other relatable targets, this assay endpoint is annotated to the nuclear receptor intended target family, where the subfamily is steroidal.
Human liver HepG2 cells are transiently transfected with multiple reporter transcription units (MRTUs) in 6-well plates using FuGene 6 reagent (Roche; 3 ml FuGene/1 mg DNA). The MRTU constructs are regulated by a cis-regulating element (promoter). […] A major difference between the CIS and TRANS system is that in CIS activities of endogenous TFs are measured, whereas the TRANS assay evaluates changes in activities of exogenous, chimeric NR-Gal4 proteins. […] At the end of 24 hour incubation, total RNA was isolated using TriZol reagent (Invitrogen). The isolated RNA is then reverse-transcribed using oligo(dT) primer and Mo-MLV reverse transcriptase (Invitrogen) with DNAse I (Ambion) treatment for 30 min. The one-tenth of the produced cDNA was amplified by PCR using Taq DNA polymerase (Invitrogen) and two reporter sequence-specific primers. The PCR products were fluorescently labeled by primer extension with 6-arboxyfluorescein (6-FAM) 5'-labeled reporter sequence-specific primer (2 min at 95 C, 20 s at 68 C and 10 min at 72 C) and these products were digested with 5U of HpaI (New England Biolabs) for 2h at 37 C. The fragments were purified using Qiaquick PCR columns (Qiagen), analyzed on an ABI 3130xL genetic analyzer (Applied Biosystems) with peak positions identified by using a set of X-rhodamine (ROX)-labeled MapMarker1000 molecular weight standards (BioVentures). The raw capillary electrophoresis data was processed using Attagraph software (Attagene).
As for `CCCN(CCOc1c(Cl)cc(Cl)cc1Cl)C(=O)n1ccnc1`, the compound was classed as inactive.
The same measure, in the same setting: the same measure for `Oc1cc(Cl)ccc1Oc1ccc(Cl)cc1Cl`: “inactive”.
For `O=C(O)C(F)(F)C(F)(F)C(F)(F)C(F)(F)C(F)(F)C(F)(F)C(F)(F)F`, the AC50 is 64.1 µM (active).
On the same count and under the same terms, with `CCCN(CCC)c1c([N+](=O)[O-])cc(C(F)(F)F)cc1[N+](=O)[O-]` the figure was 100 µM (active).
Regarding `Oc1ccc(Cl)cc1Cc1ccccc1`, the call was inactive.
The same measure, in the same setting: with `O=S1OCC2C(CO1)C1(Cl)C(Cl)=C(Cl)C2(Cl)C1(Cl)Cl` (stereo not given) the entry was “inactive”.
Still for that read-out and setting: with `CCOCN(C(=O)CCl)c1c(C)cccc1CC` the entry was “inactive”.
For the compound `COP(=S)(OC)Oc1ccc([N+](=O)[O-])cc1`, the AC50 was 100 µM (active) and 36.9 µM (active).
With `CC(C)(C)C(O)/C(=C\c1ccc(Cl)cc1Cl)n1cncn1` (stereo not given), the AC50 was 23.1 µM (active) and 8.13 µM (active).
For the compound `COP(=S)(OC)Oc1ccc(SC)c(C)c1`, the concentration at half-maximal activity (AC50) is 26.8 µM (active).
